Only some compounds are listed: those with a hit (about 1.5% of all), similar ones and a draw of the others.
E coli Lon inh = inhibitors of E. coli Lon protease | P0A9M0 | purified E. coli Lon protease, fluorescence polarization | inhibition, % at 7.94 µM | actives 0.42% (n = 360,000); in the data active means inhibition above about 13%, passing the limit was not always enough;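 further: 0% = enzyme with probe and DMSO and 100% = no enzyme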
C-LANA FP = blocks KSHV LANA C-terminal domain binding to DNA; MBP-C-LANA/FAM-LBS DNA binding, fluorescence polarization; inhibition, % at 9 µM; actives 0.078% (n = 340,000);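 active means highest replicate inhibition at or above 60% at 9 µM, even if other replicates fall short; inactive means all replicates below 60% inhibition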;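 further: 0% = neutral control wells and 100% = 4 µM acridine orange control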
LANA-H2A inh = blocks KSHV LANA binding to histone H2A/H2B | actives 0.6% (n = 320,000) | inhibition, % (concentration not given with the values) | cell-free LANA-H2A/H2B peptide, fluorescence polarization; in the data active means inhibition mostly above about 10%, no sharp cut-off; inactive means mostly below about 6.7%
GLD-1 TGE inh = GLD-1-TGE RNA interaction inhibition (C. elegans); inhibition, % at 5.96 µM; purified GLD-1 + fluorescein TGE RNA, fluorescence polarization; AID 2280; Q17339; actives 0.44% (n = 320,000);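 active means percent inhibition above a per-plate cutoff, the plate mean of test compounds plus 3 SD, cut at about 30% in these data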;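 further: 0% = DMSO wells with GLD-1 and probe and 100% = wells lacking GLD-1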
Keap1 Nrf2 FP = disrupts human Keap1 binding to Nrf2 peptide | Q14145 | Keap1 Kelch-Nrf2 peptide fluorescence polarization, 1536-well | inhibition, % at 9.4 µM | actives 0.15% (n = 340,000) | AID 504523; in the data active means inhibition above about 12%;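 further: human Keap1 Kelch domain with fluorescein labeled Nrf2 9mer peptide probe; 0% = neutral control wells and 100% = peptide positive control; higher means more block of Keap1 binding to Nrf2 peptide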
EBV gp42 block = blocks Epstein-Barr virus glycoprotein 42 binding | Q1HVG2 | Fluorescence polarization binding assay, mP read-out | inhibition, % (tested at 21.74 µM) | actives 0.42% (n = 220,000); in the data active means inhibition above about 50%
Target sequence (Q1HVG2 whole entry, looked up): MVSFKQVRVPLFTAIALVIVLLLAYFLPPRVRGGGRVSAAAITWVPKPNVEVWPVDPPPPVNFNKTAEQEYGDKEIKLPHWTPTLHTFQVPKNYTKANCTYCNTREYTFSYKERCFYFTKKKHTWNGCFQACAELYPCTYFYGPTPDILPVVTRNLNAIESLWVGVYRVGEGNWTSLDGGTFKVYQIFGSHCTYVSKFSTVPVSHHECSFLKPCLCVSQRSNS
* hit, by the source's call; · = not tested or not shown.

SMILES	E coli Lon inh	C-LANA FP	LANA-H2A inh	GLD-1 TGE inh	Keap1 Nrf2 FP	EBV gp42 block
CCOC1=C2[C@H](c3ccccc3)N(S(=O)(=O)c3ccc(C)cc3)C(C(C)(C)C)[C@H]2C(C#N)(C#N)C(C#N)(C#N)C1 (stereo partly specified)	-1	·	·	·	·	·
C=CCn1c(SCc2ccc(C(=O)NCCO)cc2)nc2sc(C)c(C)c2c1=O	5	-1	23*	7	-8	3
CC1Sc2ccc(S(=O)(=O)CCC(=O)N3CCN(c4cccc(Cl)c4)CC3)cc2NC1=O (stereo unspecified)	13	0	30*	-5	4	·
CCn1c(=N)c(C(=O)NC)cc2c(=O)n3cccc(C)c3nc21	0	0	17*	·	-2	-9
COC(=O)C(N)Cc1ccc(O)cc1 (stereo unspecified)	-1	0	5	-1	-3	-30
NC(=O)COc1ccc(Nc2nnc(-c3ccc(O)cc3)c3ccccc23)cc1	-4	-2	19*	-2	-1	-11
COc1ccc(CCN2C(=NC(=O)CC(C)C)SC3CS(=O)(=O)CC32)cc1OC (stereo unspecified)	-4	-1	22*	-2	-2	-17
Cc1ccccc1-c1csc(C(O)c2cccnc2)n1 (stereo unspecified)	-9	·	·	·	·	·
CC(C)C[C@H](NC(=O)CCCn1nnc2ccccc2c1=O)C(=O)O	3	-2	0	5	0	-15
COc1ccc(OC)c(C(C)NC(=O)C23CC4CC(CC(C4)C2)C3)c1 (stereo unspecified)	-5	109*	5	4	0	·
CC1(C(=O)Nc2cccc(C#N)c2)CCN1C(=O)C1(c2ccccc2)CC1 (stereo unspecified)	-10	·	·	·	·	·
N#C/C(=C/c1ccc(-c2ccc(S(N)(=O)=O)cc2)o1)c1nc2ccccc2s1	-384	10	-2	-47	-8	64*
NNC(=O)c1cc(O)c(O)c(O)c1	-8	81*	-4	4	-3	3
O=C(NCCc1c[nH]c2ccccc12)C(=O)NCC1OCCCN1S(=O)(=O)c1ccc(F)cc1 (stereo unspecified)	3	0	-2	-1	-8	-8
CCN(CC)C(=O)Oc1ccc2c(c1)O/C(=C\c1ccco1)C2=O	-5	2	-4	-3	-5	·
Cc1cc(C)n2c(Nc3c(C)cccc3C)c(CC(C)C)nc2n1	-5	·	·	·	·	·
O=C(CN1C(=O)/C(=C/c2ccco2)SC1=S)Nc1ccc(O)c(C(=O)O)c1	-46	101*	3	-8	1	·
CCN(CC)C(=O)COC(=O)c1ccc(C)c(NC(=O)c2ccco2)c1	-4	-1	-2	6	0	-1
CC(=O)NS(=O)(=O)c1ccc(NC(=O)CC23CC4CC(CC(Br)(C4)C2)C3)cc1	7	1	-6	5	-6	·
O=C(CN1C(=O)c2ccccc2C1=O)c1ccccc1	-4	3	-1	-8	-2	-15
CCc1nc2ccccc2[nH]c1=O	11	1	27*	2	0	-6
N/C(=N\OC(=O)C1CCCCC1)c1cccc([N+](=O)[O-])c1	6	0	15*	3	2	-24
CCCCn1c(N)c(N(CCC(C)C)C(=O)COC(=O)c2ccc3ccccc3c2)c(=O)[nH]c1=O	-1	1	·	·	-4	·
CCN1/C(=C/C=C/c2oc3ccc4ccccc4c3[n+]2CC)Oc2ccc3ccccc3c21	·	·	-35	-69	·	162*
CCOC(=O)CN1C(=O)N[C@H](c2ccc(Br)cc2)C(C(C)=O)=C1C	5	1	-3	1	-6	12
COC(=O)C(Cc1ccccc1)NC(=O)c1ccc(NS(=O)(=O)c2ccc3[nH]c(=O)[nH]c3c2)cc1 (stereo unspecified)	8	-1	29*	2	-4	·
Cc1ccc(S(=O)(=O)n2nccc2-c2c(-c3ccc(Cl)cc3)noc2C)cc1	-2	0	17*	-7	-3	-10
O=C(O)c1cccc2cccc(-c3c4ccc(=O)c(O)c-4oc4c(O)c(O)ccc34)c12	11	87*	·	·	7	·
CN1C(=O)/C(=C2\SC(=S)N(CCCCCC(=O)O)C2=O)c2ccccc21	8	1	2	9	-7	73*
O=C(C1=C(O)C(=O)N(CCN2CCOCC2)C1c1ccccc1)c1cccs1 (stereo unspecified)	2	0	4	1	-2	·

Screening data (PubChem)
